# Test system: RIOK1
# Conditions: concentration: 1 μM, replicates: in singlicate; n = 1
# 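Further: KINOMEscan kinase panel screen.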
row,Compound,%Inh
1,COC(=O)Nc1nc2cc(Oc3ccc(NC(=O)Nc4cc(C(F)(F)F)ccc4F)cn3)ccc2[nH]1.Cl.Cl [GW681170],0%
2,Fc1ccc(-c2ncn(C3CCNCC3)c2-c2ccnc(Oc3ccc(-c4ccccc4)cc3)n2)cc1 [SB-245391],7%
3,Cc1ccc(C)c(NC(=O)NC2CCN(c3ccnc(Nc4ccc(F)cc4)n3)C2)c1 (centres unmarked) [GSK1379720],23%
4,CSc1cccc2c(-c3ccncn3)c(-c3ccc(F)cc3)nn12 [GW514786],45%
5,Oc1cc(Nc2ccnc3cc(I)ccc23)ccc1F [GW552771],25%
6,Cc1ccc(S(=O)(=O)Nc2ccc(Nc3nccc(Nc4cccc5[nH]ncc45)n3)cc2)cc1 [GSK581271],78%
7,COc1cccc(-c2ccc3c(NC(=O)C4CC4)n[nH]c3n2)c1 [SB-710903],38%
8,O=C(Nc1cccc(-c2nn3ccccc3c2-c2ccnc(Nc3cccc(C(F)(F)F)c3)n2)c1)c1c(F)cccc1F [GSK292658],17%
9,Cl.Cl.NCC(NCc1ccc(-c2ccnc3[nH]ccc23)s1)c1ccccc1 (centres unmarked) [GSK1321565],100%
10,CCn1c(-c2nonc2N)nc2c(C#CC(C)(C)O)nc(OC[C@H](N)c3ccccc3)cc21 [GSK943949],11%
11,COCCOCCOc1cc2ncc3c4ccc(C#N)cc4[nH]c3c2cc1OC,99.4%
12,Clc1ccc(-c2nn3ncccc3c2-c2ccnc(Nc3ccc4c(c3)OCCO4)n2)cc1 [GW829116],0%
13,COc1cccc(NC(=O)NC2CCN(c3ccnc(Nc4cc(OC)c(OC)c(OC)c4)n3)C2)c1 (centres unmarked) [GSK1379763],85%
14,COc1cccc(C(=O)Nc2cccc(Oc3ccc4nc(NC(=O)C5CC5)cn4n3)c2)c1,55%
15,CN(C)Cc1ccc(-c2ccc3c(Nc4ccc(Oc5ccccn5)cc4)ccnc3c2)o1 [GW567148],8%
16,Nc1ncc(-c2cccnc2)c2scc(-c3ccc4c(c3)CCN4C(=O)Cc3ccccc3)c12 [GSK683281],35%

row,Compound,%Inh
1,COc1ccc(Nc2nccc(NCCNC(=O)c3cc4ccccc4s3)n2)cc1 [GSK1379896],19%
2,O=C(Nc1n[nH]c2nc(-c3ccc(O)cc3)ccc12)C1CC1 [SB-710363],47%
3,O=C(Nc1cccc(-c2nn3ccccc3c2-c2ccnc(Nc3cccc(F)c3)n2)c1)c1c(F)ccc(F)c1Cl [GSK357952],24%
4,CN1CCN(Cc2cccc(-c3ccc4c(Nc5ccc(Oc6ccccc6)cc5)ccnc4c3)c2)CC1 [GW578342],21%
5,COc1cc(Nc2nccc(N3CCC(NC(=O)Nc4cccc(C(C)=O)c4)C3)n2)cc(OC)c1OC (centres unmarked) [GSK1379753],73%
6,c1ccc(Oc2ccc(Nc3ccnc4cc(-c5ccc(CNCCN6CCOCC6)o5)ccc34)cc2)nc1 [GW567145],0%
7,CC(C)c1nc(-c2cccc(NS(=O)(=O)c3c(F)cccc3F)c2F)c(-c2ccnc(Nc3ccc(N4CCOCC4)nc3)n2)s1 [GSK2008607],22%
8,C[C@@H](Oc1cc(-n2cnc3cc(-c4ccnc(NCCS(C)(=O)=O)c4)ccc32)sc1C(N)=O)c1ccccc1Cl [GSK907232],90.6%
9,Cn1cc(-c2[nH]c3cc(NC(=O)[C@H](N)C4CCCCC4)cc4c3c2C=NNC4=O)cn1,93.7%
10,CCS(=O)(=O)c1ccc(OC)c(Nc2nccc(-c3c(-c4cccc(NC(=O)c5c(F)cccc5F)c4)nn4ncccc34)n2)c1 [GSK326180],30%
11,Cl.NC(=O)c1cccc(Nc2nccc(Nc3ccc(Oc4c(Cl)cccc4Cl)c(Cl)c3)n2)c1 [GW659009],56%
12,Nc1ncc(-c2ccc3nccc(-c4ccncc4)c3c2)cc1S(=O)(=O)N1CCOCC1 [GSK1627798],30%
13,Cn1cc(-c2ccc3c(c2)CCN3C(=O)Cc2cccc(Cl)c2)c2c(N)ncnc21 [GSK2606590],6%
14,CC(C)(C)c1ccc2nccc(Nc3cccc(O)c3)c2c1 [GW856795],21%
15,CC(=O)Nc1nc2cnc(Nc3cc(NC(=O)c4cccc(C5(C#N)CC5)c4Cl)ccc3C)nc2s1,15%
16,COc1cc(Nc2nccc(N3CCC(NC(=O)c4cc5ccccc5s4)C3)n2)cc(OC)c1OC (centres unmarked) [GSK1379760],76%

# Source: PMC5540273 (PLoS ONE, 2017)
